Bioassay records from PubChem BioAssay.
GDH-TPI inh = GDH-TPI coupling enzyme inhibitors, primary screen, artefact control for M. tuberculosis FBA inhibitor project, biochemical, absorbance, full deck. actives 1.2% (n = 360,000). inhibition, % at 4.8 µM. GDH-TPI coupled enzyme counterscreen, NADH absorbance; in the data active = inhibition above about 30%;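 also: 0% = DMSO wells and 100% = wells lacking the enzyme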
Mtb UGM inh = M. tuberculosis UGM enzyme inhibitors, primary screen, biochemical, fluorescence polarization, single point; purified UGM, fluorescence polarization probe displacement; inhibition, % at 10 µM; actives 0.06% (n = 320,000); AID 504406, 2011; in the data active = inhibition above about 10%, passing the limit was not always enough
Mtb FBA inh = Mtb FBA enzyme inhibitors, primary screen, biochemical, fluorescence, strain H37Rv | Fructose-bisphosphate aldolase (Mycobacterium tuberculosis (strain ATCC 25618 / H37Rv)), … | purified M. tuberculosis FBA, fluorescence read-out | inhibition, % at 1 µM | actives 2.3% (n = 360,000) | AID 588726, 2011; in the data active = inhibition above about 27%;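 also: 0% = vehicle and 100% = reference inhibitor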
Target sequence (P9WQA3 whole entry, looked up): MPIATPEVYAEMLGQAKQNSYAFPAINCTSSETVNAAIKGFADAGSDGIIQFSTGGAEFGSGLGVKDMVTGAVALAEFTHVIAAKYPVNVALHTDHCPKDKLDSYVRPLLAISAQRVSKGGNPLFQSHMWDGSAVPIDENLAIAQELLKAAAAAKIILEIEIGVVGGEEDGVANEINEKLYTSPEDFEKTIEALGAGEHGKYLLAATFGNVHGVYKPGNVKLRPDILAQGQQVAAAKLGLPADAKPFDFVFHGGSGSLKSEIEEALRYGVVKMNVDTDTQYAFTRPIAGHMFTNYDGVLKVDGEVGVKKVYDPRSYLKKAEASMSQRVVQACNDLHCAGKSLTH
Rv3671c protease = Rv3671c serine protease inhibitors, primary screen, biochemical, fluorescence polarization, M. tuberculosis H37Rv | inhibition, % at 5.96 µM | actives 0.048% (n = 320,000) | AID 2606, 2010; in the data active = inhibition above about 38%;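 also: extracellular domain of Rv3671c used as enzyme; 0% = enzyme with DMSO and 100% = no enzyme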
An asterisk follows results filed as active; . = no result given; + = active, no number. Sampled rows, rich in hits. Any-hit rate of the full collection: about 3.5%.

SMILES | GDH-TPI inh | Mtb UGM inh | Mtb FBA inh | Rv3671c protease
CCN(C(=O)COC(=O)c1cccc(S(=O)(=O)NCc2ccccc2)c1)c1ccccc1 | -2 | . | 0 | .
Cc1ccc(NC(=O)COC(=O)/C=C/c2ccc(Br)o2)cc1S(=O)(=O)N(C)C | 17 | -3 | 5 | 3
COCCNS(=O)(=O)c1cc2[nH]c3c(c2cc1C)C(=O)CC(C)(C)C3 | 0 | 0 | 3 | -6
Cc1nccc(-c2sc(-c3cccs3)nc2C)n1 | 26 | -3 | + | 3
COc1ccc(C2/C(=C(/O)c3ccc(C)cc3)C(=O)C(=O)N2CCCN2CCOCC2)cc1 (centres undefined) | 15 | 0 | 1 | -2
CCOC(=O)c1cc2c(=O)n3ccccc3nc2n(C(C)C)c1=NC(=O)c1c(-c2ccccc2Cl)noc1C | -1 | 1 | 18 | -2
Cc1cc(C)c[n+](-c2[nH]c(=O)sc2/C=N/N=C(\[O-])c2cccnc2)c1 | 35* | 3 | -2 | -8
COCCN(Cc1ccc(C)cc1)C(=O)[C@H]1O[C@@H](n2cnc3c(N)ncnc32)[C@H](O)[C@@H]1O | . | . | -4 | .
Cc1ccccc1S(=O)(=O)c1c(C)cc(-c2ccccc2)[nH]c1=O | 19 | 4 | 76* | 0
CCN(CC)CCNC(=O)CNC(=O)c1nn(-c2ccc(OC)cc2OC)c(=O)c2ccccc12 | 5 | -3 | 1 | 0
COCCCNc1oc(-c2ccccc2OC)nc1C#N | 40* | -1 | + | 3
O=C(/C=C/Nc1cccc(C(F)(F)F)c1)c1ccc(Oc2ncccn2)cc1 | 32* | -1 | -1 | -7
C=C(C)Cn1c2ccc(NC(=O)CCOCC)cc2c(=O)n1C | -5 | . | + | .
COc1ccc(-c2cc3nc(-c4ccccc4)cc(N4CCC5(CC4)OCCO5)n3n2)cc1 | 14 | 1 | 28* | -27
CC(O)c1ccc(Oc2cnccn2)cc1 (centres undefined) | -1 | -3 | 190* | -6
O=C(CCN1CCN(c2ccccc2)CC1)N/N=C/c1ccc([N+](=O)[O-])o1 | 38* | -1 | -1 | -4
Cc1cc(=O)oc2c3c(cc(OCC(=O)N[C@@H](Cc4ccccc4)C(=O)O)c12)OC(C)(C)CC3 | 22 | 0 | + | 4
CC(NC(=O)/C(C#N)=C/c1ccc(OCC(=O)O)cc1)c1ccccc1 (centres undefined) | 37* | 4 | -2 | 1
CCOC(=O)C1=NN(c2ccccc2)C2C(=O)N(c3ccccc3OC)C(=O)C12 (centres undefined) | 38* | 1 | 3 | -9
CCOC(=O)C(/C=C(\C#N)C(=O)OCC)=C(/N)N1CCN(c2ccc(OC)cc2)CC1 | 57* | -2 | -1 | -1
Cn1cccc1/C=N/NC(=O)c1cccs1 | 26 | 3 | 0 | -5
Cc1sc2nc(-c3ccncc3)[nH]c(=O)c2c1-c1ccccc1 | . | 1 | . | -2
CCCCN1C(=O)C(CC(=O)NCCCN(C)C)CC(C(=O)N2CCOCC2)=C1C (centres undefined) | -12 | . | 3 | .
CN(c1ccccc1)S(=O)(=O)c1ccc(Cl)c(C(=O)NCC(c2ccco2)N2CCCC2)c1 (centres undefined) | 12 | 0 | 0 | -3
CCCc1c(C(=O)N/N=C(/C)c2ccncc2)nnn1-c1nonc1N | 2 | 0 | 1 | 1
SMILES | GDH-TPI inh | Mtb UGM inh | Mtb FBA inh | Rv3671c protease
CCCc1cc(=O)oc2c(CN3CCOCC3)c(O)ccc12 | 23 | -2 | . | -2
CCN1CCN(S(=O)(=O)c2ccc(Cl)c(C(=O)NC3CC3)c2)CC1 | 10 | 1 | 0 | 3
CN(C)c1ccc(C=NCCC2(c3ccccc3)CCOC(C)(C)C2)cc1 (centres undefined) | 56* | . | 0 | -4
CS(=O)(=O)N1N=C(c2cccs2)CC1c1ccc(Cl)o1 (centres undefined) | 0 | 1 | 3 | -4
C=CCn1c2ccccc2c(=O)c2cc(C#Cc3ccccn3)ccc21 | 4 | 1 | + | -58
Nc1nc(NC(=O)/C=C\C(=O)O)nn1-c1ccccc1 | 2 | -3 | 2 | -2
CCN1CCN(C(=O)C2CC(=O)N(c3ccc(Cl)cc3)C2)CC1 (centres undefined) | -7 | -2 | -10 | -4
CC1(C)C2CCC(CN)C1C2 (centres undefined) | 8 | . | -1 | .
O=C(N/N=C/C=C/c1ccc2c(c1)OCO2)C(O)c1ccccc1 (centres undefined) | 56* | 1 | 2 | -5
